The supplement of paper PMC11732987, “Enantioselective OTUD7B fragment discovery through chemoproteomics screening and high-throughput optimisation” (Communications Chemistry, 2025)

Legend:
Assay in all cases: log2 ratio of Biotin-Ahx-Ub-VS probe labelling (fragment/DMSO); higher = less target engagement (more negative = stronger competition), active = hit call of the paper (q ≤ 0.05, log2 ratio ≤ -1)
Conditions in all cases: compound concentration: 200 uM; treatment time: 3 h
USP19 = molecular target: T1, USP19 (UniProt O94966)
T1 sequence (whole entry): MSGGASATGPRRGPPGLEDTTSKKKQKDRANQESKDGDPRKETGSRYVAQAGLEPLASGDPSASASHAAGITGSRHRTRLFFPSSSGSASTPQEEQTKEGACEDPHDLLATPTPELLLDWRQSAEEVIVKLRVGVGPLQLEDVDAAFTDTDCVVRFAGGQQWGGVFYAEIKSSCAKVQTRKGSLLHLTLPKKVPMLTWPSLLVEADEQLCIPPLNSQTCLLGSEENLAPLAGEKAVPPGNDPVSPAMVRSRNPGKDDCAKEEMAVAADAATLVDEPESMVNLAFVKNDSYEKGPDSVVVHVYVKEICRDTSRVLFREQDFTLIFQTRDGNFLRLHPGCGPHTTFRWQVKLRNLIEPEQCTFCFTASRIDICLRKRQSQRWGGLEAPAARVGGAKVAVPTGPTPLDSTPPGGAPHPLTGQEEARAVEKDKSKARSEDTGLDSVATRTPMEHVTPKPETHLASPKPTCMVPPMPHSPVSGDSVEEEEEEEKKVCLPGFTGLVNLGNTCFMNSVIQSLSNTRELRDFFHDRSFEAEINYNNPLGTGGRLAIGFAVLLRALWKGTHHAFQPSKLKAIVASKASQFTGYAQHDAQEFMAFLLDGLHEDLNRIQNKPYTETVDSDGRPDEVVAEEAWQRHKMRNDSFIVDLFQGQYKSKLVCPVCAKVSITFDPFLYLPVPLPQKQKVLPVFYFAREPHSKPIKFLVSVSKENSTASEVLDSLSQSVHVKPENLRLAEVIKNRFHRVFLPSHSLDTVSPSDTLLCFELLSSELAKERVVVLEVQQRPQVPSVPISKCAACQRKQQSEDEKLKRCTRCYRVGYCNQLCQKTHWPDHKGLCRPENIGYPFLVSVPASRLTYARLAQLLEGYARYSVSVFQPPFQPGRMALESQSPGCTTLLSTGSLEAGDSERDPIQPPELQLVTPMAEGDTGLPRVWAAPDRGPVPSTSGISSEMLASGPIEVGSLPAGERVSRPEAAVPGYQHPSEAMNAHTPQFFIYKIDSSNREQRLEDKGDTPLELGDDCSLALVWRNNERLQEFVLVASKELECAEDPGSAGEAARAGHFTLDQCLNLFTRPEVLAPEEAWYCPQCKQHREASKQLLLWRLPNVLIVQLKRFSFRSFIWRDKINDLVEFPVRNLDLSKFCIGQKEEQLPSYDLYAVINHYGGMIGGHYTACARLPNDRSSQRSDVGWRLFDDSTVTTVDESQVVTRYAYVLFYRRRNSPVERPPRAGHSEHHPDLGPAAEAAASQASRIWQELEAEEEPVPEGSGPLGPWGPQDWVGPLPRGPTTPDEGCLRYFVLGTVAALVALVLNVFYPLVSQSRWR
Method in brief: (§1)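 Average log2 ratios of fragment over vehicle were obtained by unpaired t-test from global-median-normalised Spectronaut label-free quantities. Proteins with ≥2 unique peptides were included. HEK293T lysate (495 µg per sample) was treated in triplicate with fragment at 200 µM or vehicle for 3 h, then with Biotin-Ahx-Ub-VS at 0.5 µM final for 1 h, and labelled DUBs were NeutrAvidin-enriched and run by diaPASEF LC-MS/MS.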

USP22 = molecular target: T2, USP22 (UniProt Q9UPT9)
T2 sequence (whole entry): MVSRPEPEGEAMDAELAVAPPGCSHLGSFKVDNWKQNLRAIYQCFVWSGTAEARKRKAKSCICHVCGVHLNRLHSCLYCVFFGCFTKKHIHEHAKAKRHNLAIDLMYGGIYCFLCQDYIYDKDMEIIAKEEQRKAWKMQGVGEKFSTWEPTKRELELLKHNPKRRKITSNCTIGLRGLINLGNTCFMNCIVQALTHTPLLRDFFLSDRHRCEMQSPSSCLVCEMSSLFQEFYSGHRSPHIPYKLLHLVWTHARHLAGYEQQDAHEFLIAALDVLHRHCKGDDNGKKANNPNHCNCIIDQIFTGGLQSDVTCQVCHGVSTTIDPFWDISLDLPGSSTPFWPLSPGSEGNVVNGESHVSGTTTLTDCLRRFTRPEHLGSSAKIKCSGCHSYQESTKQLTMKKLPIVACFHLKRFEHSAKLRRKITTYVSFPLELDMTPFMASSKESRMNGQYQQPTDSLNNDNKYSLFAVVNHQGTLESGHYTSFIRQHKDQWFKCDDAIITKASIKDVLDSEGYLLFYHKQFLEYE
Method in brief: as §1

USP24 = USP24 (UniProt Q9UPU5)
Sequence of USP24 (Q9UPU5 whole entry): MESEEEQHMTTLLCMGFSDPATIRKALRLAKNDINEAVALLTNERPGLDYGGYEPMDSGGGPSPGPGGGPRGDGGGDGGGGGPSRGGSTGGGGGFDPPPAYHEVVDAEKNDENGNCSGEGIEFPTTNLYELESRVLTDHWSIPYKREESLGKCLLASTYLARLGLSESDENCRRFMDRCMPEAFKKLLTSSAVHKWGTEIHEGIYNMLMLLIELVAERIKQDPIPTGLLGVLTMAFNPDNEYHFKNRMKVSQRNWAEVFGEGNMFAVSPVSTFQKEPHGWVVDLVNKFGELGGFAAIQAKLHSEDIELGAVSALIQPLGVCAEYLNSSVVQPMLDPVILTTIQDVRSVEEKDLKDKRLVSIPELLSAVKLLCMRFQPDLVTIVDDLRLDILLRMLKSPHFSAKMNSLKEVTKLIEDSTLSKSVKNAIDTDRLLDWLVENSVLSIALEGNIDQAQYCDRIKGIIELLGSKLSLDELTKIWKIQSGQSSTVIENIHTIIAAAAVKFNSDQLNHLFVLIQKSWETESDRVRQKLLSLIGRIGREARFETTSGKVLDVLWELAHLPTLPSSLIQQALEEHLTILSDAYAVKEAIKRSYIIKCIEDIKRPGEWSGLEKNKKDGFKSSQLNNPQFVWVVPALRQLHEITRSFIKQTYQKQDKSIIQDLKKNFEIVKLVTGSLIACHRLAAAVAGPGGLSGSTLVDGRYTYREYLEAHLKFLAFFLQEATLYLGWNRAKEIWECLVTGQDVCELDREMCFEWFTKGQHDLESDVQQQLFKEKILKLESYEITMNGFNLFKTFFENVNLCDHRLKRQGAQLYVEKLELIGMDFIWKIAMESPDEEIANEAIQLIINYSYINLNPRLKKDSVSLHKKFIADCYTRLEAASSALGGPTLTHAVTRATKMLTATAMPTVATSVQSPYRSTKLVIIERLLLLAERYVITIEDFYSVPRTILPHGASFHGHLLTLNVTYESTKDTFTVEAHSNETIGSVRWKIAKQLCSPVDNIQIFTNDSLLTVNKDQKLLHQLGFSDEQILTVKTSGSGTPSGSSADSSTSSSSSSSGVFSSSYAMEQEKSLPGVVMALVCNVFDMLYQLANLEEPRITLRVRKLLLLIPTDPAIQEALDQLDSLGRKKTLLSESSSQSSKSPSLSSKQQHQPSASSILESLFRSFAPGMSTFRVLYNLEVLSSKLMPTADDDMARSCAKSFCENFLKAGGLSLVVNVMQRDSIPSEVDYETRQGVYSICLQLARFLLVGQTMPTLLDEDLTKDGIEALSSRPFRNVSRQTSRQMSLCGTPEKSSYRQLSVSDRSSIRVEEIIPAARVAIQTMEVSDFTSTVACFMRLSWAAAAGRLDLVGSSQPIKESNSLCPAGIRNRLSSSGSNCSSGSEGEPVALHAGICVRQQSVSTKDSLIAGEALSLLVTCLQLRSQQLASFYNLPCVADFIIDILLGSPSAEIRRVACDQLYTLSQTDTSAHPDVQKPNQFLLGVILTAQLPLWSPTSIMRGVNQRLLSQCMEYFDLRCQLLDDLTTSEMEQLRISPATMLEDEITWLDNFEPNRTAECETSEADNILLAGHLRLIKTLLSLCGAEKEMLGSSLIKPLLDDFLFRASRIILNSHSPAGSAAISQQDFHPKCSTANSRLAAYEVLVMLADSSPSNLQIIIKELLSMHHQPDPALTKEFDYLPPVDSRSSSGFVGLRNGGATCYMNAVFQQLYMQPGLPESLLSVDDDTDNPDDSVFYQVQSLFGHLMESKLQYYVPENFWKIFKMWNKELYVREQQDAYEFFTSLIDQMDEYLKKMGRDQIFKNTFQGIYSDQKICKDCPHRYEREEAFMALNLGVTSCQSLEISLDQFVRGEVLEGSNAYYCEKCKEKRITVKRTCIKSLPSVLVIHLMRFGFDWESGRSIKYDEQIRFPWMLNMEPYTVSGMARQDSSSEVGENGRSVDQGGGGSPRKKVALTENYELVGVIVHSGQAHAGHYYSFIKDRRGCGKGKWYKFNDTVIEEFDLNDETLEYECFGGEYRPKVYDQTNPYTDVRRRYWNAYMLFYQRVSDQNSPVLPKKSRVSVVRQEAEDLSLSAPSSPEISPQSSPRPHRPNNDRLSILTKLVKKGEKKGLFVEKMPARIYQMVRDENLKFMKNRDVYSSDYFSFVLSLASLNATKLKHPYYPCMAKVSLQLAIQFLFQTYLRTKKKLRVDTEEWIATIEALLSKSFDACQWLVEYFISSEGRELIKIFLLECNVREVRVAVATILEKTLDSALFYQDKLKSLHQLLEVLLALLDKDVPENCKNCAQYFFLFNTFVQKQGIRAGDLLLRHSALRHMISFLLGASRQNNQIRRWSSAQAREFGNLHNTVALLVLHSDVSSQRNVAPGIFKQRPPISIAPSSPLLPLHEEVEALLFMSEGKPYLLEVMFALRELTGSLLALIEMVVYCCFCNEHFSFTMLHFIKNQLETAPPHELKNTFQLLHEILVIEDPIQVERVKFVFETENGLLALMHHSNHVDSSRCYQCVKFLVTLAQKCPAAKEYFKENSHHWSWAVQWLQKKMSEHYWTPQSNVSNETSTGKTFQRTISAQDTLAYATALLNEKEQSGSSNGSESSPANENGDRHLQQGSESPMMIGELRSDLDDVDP
Method in brief: as §1

USP25 = molecular target: T3, USP25 (UniProt Q9UHP3)
T3 sequence (whole entry): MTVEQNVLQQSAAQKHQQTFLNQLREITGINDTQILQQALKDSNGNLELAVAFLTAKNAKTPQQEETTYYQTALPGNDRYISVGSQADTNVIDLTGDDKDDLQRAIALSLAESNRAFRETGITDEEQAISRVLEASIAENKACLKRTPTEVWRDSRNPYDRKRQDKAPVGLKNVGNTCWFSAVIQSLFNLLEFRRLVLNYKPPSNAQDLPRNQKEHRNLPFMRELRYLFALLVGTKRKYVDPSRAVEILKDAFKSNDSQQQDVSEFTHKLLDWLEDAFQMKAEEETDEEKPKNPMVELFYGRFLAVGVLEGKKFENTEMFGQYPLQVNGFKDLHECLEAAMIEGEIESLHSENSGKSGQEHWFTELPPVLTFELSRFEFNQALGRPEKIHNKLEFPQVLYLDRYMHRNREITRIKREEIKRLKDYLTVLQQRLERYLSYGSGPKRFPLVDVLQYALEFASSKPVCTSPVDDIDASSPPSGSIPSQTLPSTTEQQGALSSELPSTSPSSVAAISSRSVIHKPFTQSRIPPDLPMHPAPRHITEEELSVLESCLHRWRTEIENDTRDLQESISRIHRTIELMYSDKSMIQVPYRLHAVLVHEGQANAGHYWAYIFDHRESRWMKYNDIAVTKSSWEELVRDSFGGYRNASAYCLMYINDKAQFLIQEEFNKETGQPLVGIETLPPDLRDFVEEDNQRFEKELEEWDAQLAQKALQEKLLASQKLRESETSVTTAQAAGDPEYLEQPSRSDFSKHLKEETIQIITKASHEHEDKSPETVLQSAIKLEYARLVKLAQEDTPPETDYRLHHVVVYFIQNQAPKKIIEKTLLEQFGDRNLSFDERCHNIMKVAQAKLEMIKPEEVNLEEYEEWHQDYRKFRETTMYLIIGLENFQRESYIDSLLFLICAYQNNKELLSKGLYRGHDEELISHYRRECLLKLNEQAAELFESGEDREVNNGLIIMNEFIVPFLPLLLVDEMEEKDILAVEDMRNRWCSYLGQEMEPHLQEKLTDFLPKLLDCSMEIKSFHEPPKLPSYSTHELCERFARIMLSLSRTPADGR
Method in brief: as §1

USP28 = molecular target: T4, USP28 (UniProt Q96RU2)
T4 sequence (whole entry): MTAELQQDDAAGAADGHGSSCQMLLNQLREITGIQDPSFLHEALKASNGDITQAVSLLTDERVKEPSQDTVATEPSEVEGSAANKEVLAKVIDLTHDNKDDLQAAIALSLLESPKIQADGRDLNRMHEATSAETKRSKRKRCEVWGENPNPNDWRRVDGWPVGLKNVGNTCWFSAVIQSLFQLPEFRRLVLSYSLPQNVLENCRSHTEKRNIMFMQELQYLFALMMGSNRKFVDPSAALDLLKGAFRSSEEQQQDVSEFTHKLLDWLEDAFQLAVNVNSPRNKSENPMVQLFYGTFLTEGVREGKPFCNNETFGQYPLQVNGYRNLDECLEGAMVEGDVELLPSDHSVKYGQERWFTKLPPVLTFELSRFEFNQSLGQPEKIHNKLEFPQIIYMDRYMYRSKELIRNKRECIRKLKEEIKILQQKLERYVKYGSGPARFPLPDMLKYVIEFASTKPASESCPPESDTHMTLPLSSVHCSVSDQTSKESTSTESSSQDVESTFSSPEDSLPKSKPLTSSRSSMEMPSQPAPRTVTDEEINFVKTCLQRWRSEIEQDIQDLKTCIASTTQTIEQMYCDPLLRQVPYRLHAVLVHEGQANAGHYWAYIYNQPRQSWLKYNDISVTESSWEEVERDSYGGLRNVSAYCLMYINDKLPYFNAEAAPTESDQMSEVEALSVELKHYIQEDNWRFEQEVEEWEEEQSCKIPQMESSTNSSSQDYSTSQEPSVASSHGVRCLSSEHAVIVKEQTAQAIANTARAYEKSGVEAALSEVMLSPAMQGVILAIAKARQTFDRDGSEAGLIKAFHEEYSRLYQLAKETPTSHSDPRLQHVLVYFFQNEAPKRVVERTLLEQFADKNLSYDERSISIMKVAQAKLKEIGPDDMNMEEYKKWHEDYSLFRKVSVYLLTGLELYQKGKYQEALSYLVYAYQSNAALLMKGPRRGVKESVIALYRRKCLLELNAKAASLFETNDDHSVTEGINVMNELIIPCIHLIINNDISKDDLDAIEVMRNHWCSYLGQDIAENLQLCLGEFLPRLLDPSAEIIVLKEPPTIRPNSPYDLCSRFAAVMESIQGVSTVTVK
Method in brief: as §1

Measured: log2 ratio of Biotin-Ahx-Ub-VS probe labelling

Cc1nnc(C(NC(=O)CCl)c2ccccc2)n1C (stereo not given)
inactive: USP19 0.626 | USP22 0.332 | USP24 0.636 | USP25 0.465 | USP28 0.507
